Source: PubChem BioAssay AID1159580 (chemical genetic matrix, 2015)
Hit rate of the full screen: of about 5,500 compounds, about 2,000 (36%) were called active. Not shown: some 18% with an inconclusive outcome. Cut-off read from the data, not from the text of the source: active = normalized growth mostly below about 0.91 (no sharp cut-off); inconclusive = no clear call, values can overlap the other calls; inactive = mostly above about 0.92. The list shows a part of the results.

Assay: chemical genetic growth profiling, strain panel (AID 1159580);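 note: tested at 20 µM; growth read once vehicle control cultures reached saturation at 30 °C; 1 = growth at the plate median or of vehicle wells; lower values mean less growth of the strain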
Conditions: growth OD

Measured: normalized growth

O=C1c2ccccc2C(=O)N1CN1CCC(O)(c2ccc(Cl)cc2)CC1
inactive: S. cerevisiae deletion strains, locus YAL013W, strain DEP1, active compounds read low 0.975 | S. cerevisiae deletion strains, locus YBR229C, strain ROT2, active compounds read low 0.982 | S. cerevisiae deletion strains, locus YDL101C, strain DUN1, active compounds read low 0.988 | S. cerevisiae deletion strains, locus YDL134C, strain PPH21, active compounds read low 1.01 | S. cerevisiae deletion strains, locus YDR150W, strain NUM1, active compounds read low 1.01 | S. cerevisiae deletion strains, locus YEL061C, strain CIN8, active compounds read low 0.991 | S. cerevisiae deletion strains, locus YGR078C, strain PAC10, active compounds read low 0.981 | S. cerevisiae deletion strains, locus YGR229C, strain SMI1, active compounds read low 0.999 | S. cerevisiae deletion strains, locus YHR030C, strain SLT2, active compounds read low 0.953 | S. cerevisiae deletion strains, locus YHR087W, strain rtc3, active compounds read low 0.99 | S. cerevisiae deletion strains, locus YJR043C, strain POL32, active compounds read low 0.966 | S. cerevisiae deletion strains, locus YJR075W, strain HOC1, active compounds read low 0.987 | S. cerevisiae deletion strains, locus YKL190W, strain CNB1, active compounds read low 1.01 | S. cerevisiae deletion strains, locus YLR039C, strain RIC1, active compounds read low 0.988 | S. cerevisiae deletion strains, locus YLR058C, strain SHM2 (second series), active compounds read low 0.978 | S. cerevisiae deletion strains, locus YLR085C, strain ARP6, active compounds read low 1.06 | S. cerevisiae deletion strains, locus YLR262C, strain YPT6, active compounds read low 0.93 | S. cerevisiae deletion strains, locus YML094W, strain GIM5, active compounds read low 1.02 | S. cerevisiae deletion strains, locus YMR219W, strain ESC1, active compounds read low 0.993 | S. cerevisiae deletion strains, locus YMR263W, strain SAP30, active compounds read low 0.926 | S. cerevisiae deletion strains, locus YNL128W, strain TEP1, active compounds read low 0.987 | S. cerevisiae deletion strains, locus YNL153C, strain GIM3, active compounds read low 1.02 | S. cerevisiae deletion strains, locus YNL298W, strain CLA4 (second series), active compounds read low 0.974 | S. cerevisiae deletion strains, locus YNL322C, strain KRE1, active compounds read low 0.985 | S. cerevisiae deletion strains, locus YNR030W, strain Alg12, active compounds read low 0.991 | S. cerevisiae deletion strains, locus YPL055C, strain LGE1, active compounds read low 0.947 | S. cerevisiae deletion strains, locus YPL241C, strain CIN2, active compounds read low 1.01 | S. cerevisiae deletion strains, locus YPR135W, strain CTF4, active compounds read low 0.94 | S. cerevisiae strains, strain wild type, active compounds read low 0.992
